Experimental data taken from PubChem BioAssay (NCI).
Compounds without any hit were thinned out: in the full panel of roughly 83,000, 20% have a hit.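 For each line, cells grew in 96-well plates with the test compound present at a single concentration for 48 hours.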 Unmarked numbers belong to inactive results. The source made the active and inactive calls. Rule for the calls: active = growth percent below 10; inactive = the rest.

How the values were obtained:
Assay in all cases: NCI-60 one-dose screen, 48 h (100 = growth as untreated, 0 = no growth, -100 = all killed)
[1] = tested on: HOP-92 NSCLC; details: 10 µM unless noted
[2] = tested on: COLO 205 colon; details: 10 µM
[3] = tested on: K-562 leukemia; details: 10 µM unless noted
[4] = tested on: MALME-3M melanoma; details: 10 µM unless noted
[5] = tested on: SNB-19 CNS; details: 10 µM unless noted
[6] = tested on: U251 CNS; details: 10 µM unless noted
[7] = tested on: EKVX NSCLC; details: 10 µM unless noted
[8] = tested on: TK-10 renal; details: 10 µM unless noted
[9] = tested on: CCRF-CEM leukemia; details: 10 µM unless noted
[10] = tested on: SR leukemia; details: 10 µM
[11] = tested on: RPMI-8226 leukemia; details: 10 µM unless noted
[12] = tested on: OVCAR-4 ovarian; details: 10 µM unless noted
[13] = tested on: SK-OV-3 ovarian; details: 10 µM unless noted
[14] = tested on: T-47D breast; details: 10 µM unless noted
[15] = tested on: BT-549 breast; details: 10 µM
[16] = tested on: MCF7 breast; details: 10 µM unless noted
[17] = tested on: HCC-2998 colon; details: 10 µM unless noted
[18] = tested on: NCI-H522 lung; details: 10 µM unless noted
[19] = tested on: OVCAR-3 ovarian; details: 10 µM unless noted

Row | Structure (SMILES) | growth [1] | growth [2] | growth [3] | growth [4] | growth [5] | growth [6] | growth [7] | growth [8] | growth [9] | growth [10] | growth [11] | growth [12] | growth [13] | growth [14] | growth [15] | growth [16] | growth [17] | growth [18] | growth [19]
1 | N#C[Se]CCN1C(=O)C2C(C1=O)[C@H]1C=C[C@@H]2S1 (stereo partly specified) | -46.3% (active) | 68.3% | 24.3% | -40.5% (active) | -19.1% (active) | -56.9% (active) | -51.6% (active) | -65.3% (active) | 8.31% (active) | 6.77% (active) | -10.4% (active) | 25.3% | 4.59% (active) | 70.7% | -81% (active) | 5.71% (active) | 67.4% |  | 
2 | CCOc1cc(/C=N\Nc2nnc(C)n2N)c(C)cc1N(CCCl)CCCl | -17.4% (active) |  | 7.77% (active) |  | 14.2% |  |  |  | 4.43% (active) | -12.6% (active) | -37.9% (active) | 14.6% | 40.1% | 12.6% |  | 9.29% (active) |  | 15% | 4.15% (active)
3 | O=C(CCCN1CCC2(CC1)C(=O)NCN2c1ccc(F)cc1)c1ccc(F)cc1 | 102% | 124% | 113% | 94.7% | 95.6% | 102% | 135% | 102% | 96.9% |  | 101% | 108% | 98.4% | 102% |  | 85.9% | 100% | 87.5% | 124%
4 | COc1ccc(C(=O)c2ccc([As]=O)cc2)cc1 (stereo unspecified) | -96.1% (active) |  | 0.914% (active) | -87% (active) | -81.4% (active) | -98.1% (active) | -98.1% (active) |  | -25.1% (active) | -23.8% (active) | -24% (active) | -91.4% (active) | -99.8% (active) | -77.6% (active) | -99.6% (active) |  | -88.5% (active) | -84.1% (active) | -40.4% (active)
5 | CN(C)P1(N(C)C)=NP(N(C)C)(N(C)C)=NP(N(C)C)(N(C)C)=N1 | 76% | 113% | 102% | 106% | 103% |  |  |  |  | 92.6% | 98.1% | 95% | 106% | 103% | 105% |  | 111% |  | 106%
6 | OC1(c2ccc(Cl)cc2Cl)c2ccccc2C2=NCCN21 (stereo unspecified) | -2.5% (active) | 90.6% | 81.1% | 100% |  | 89.5% | 97.9% |  | 90.5% | 80.5% | 82.3% | 105% |  |  |  | 96.4% | 75.3% |  | 
7 | O=c1[nH]c2cc(Cl)ccc2n1C1CCN(CCCC(c2ccc(F)cc2)c2ccc(F)cc2)CC1 | -37.7% (active) | -88.3% (active) | -59.9% (active) | -1.17% (active) | 73.8% | 29.4% | 61.5% | 13.1% | -39.3% (active) | 16.2% | -52.8% (active) | 56.6% | 78.1% | 41.5% | 78.4% | -32.4% (active) | -63.4% (active) | -56.4% (active) | -99.6% (active)
8 | CO[C@@H]([CH2][Hg][S]C#N)[C@@H]([CH2][Hg][S]C#N)OC | 76.2% | 66.2% | 46.5% | 104% |  |  | 112% | 133% | 42.5% |  | 94.6% | 95.4% | 119% | 116% | 107% | 31% | 90.3% | 48.1% | -100% (active)
9 | O=[N+]([O-])c1ccc(/C=C/C=C/c2ccc(S(=O)(=O)F)cc2)c(Cl)c1 | 86.1% |  | 96.1% | 102% | 94.3% | 96.2% |  |  | 85.8% | 77.9% |  | 87.5% | 98% |  | 100% | 102% |  | 83.8% | 109%
10 | N#C[Se]CCCNS(=O)(=O)C1CC2C=CC1C2 (stereo unspecified) | -73.1% (active) | -39% (active) | 5.87% (active) | -55.5% (active) | -42.3% (active) | -76.6% (active) | -96% (active) |  | 17.4% | 7.66% (active) |  | 10% | -36.4% (active) | 30.6% | -71.3% (active) | 2.16% (active) | 4.61% (active) |  | -63.6% (active)
11 | [Cl][Hg][n]1cnc2c(Cl)c(Cl)c(Cl)cc21 | 116% |  | 96.5% | 97.6% | 102% |  | 81.7% | 108% | 102% |  | 98.9% | 109% | 113% | 72.2% | 112% | 78.3% | 107% | 50.2% | 94.5%
12 | CC(=O)Nc1ccc(Cc2ccc(NC(C)=O)cc2)cc1 | 45.6% |  | 112% | 103% | 121% | 101% | 103% |  | 101% | 125% |  | 99% |  | 103% | 117% | 99.8% | 116% | 104% | 119%
13 | C[C@@H]1CC[C@@H]2[C@@H]1[C@H](OC(=O)/C=C/C1CCCCC1)[C@]1(C3CCCCC3)C[C@@H](OC(=O)CO)[C@@]2(C)O1 | 41.6% |  | 44.1% | 78.8% | 85.8% |  | 78.1% | 81.7% | 41.1% |  | 25.3% | 61.1% | 69% |  | 0.314% (active) | 40.2% | 49.5% | 46.9% | 70.6%
14 | O=C(C(=O)N1CCCC1)c1cn(CCCCCn2cc(C(=O)C(=O)N3CCCC3)c3ccccc32)c2ccccc12 | 37.2% | 110% | 68.8% | 109% |  | 88% | 75.5% | 112% | -26.6% (active) | 67.7% | 66.2% | 73% | 103% |  | 90% |  | 103% | 89.5% | 88.4%
15 | Oc1ccc(O)c2c1C1(Cl)C(Cl)=C(Cl)C2(Cl)C1(Cl)Cl | 12% | 72% | 27.5% | 20% | 64.9% | 51.6% | 34.3% | 75.4% | 56.9% | 34.9% | 64% | 54.1% | 66.9% | 19.4% | 29.2% | 38.9% |  |  | 40.4%
16 | COP(=S)(OC)Oc1ccc(SC)c(C)c1 | 72.6% | 101% | 99.6% | 105% | 109% | 100% | 106% | 124% | 113% |  |  |  | 100% | 96.6% | 83.9% | 113% |  | 94.8% | 104%
17 | CCOC(=O)Nc1cc(Cl)c([N+](=O)[O-])c(NC(=O)OCC)n1 | 78.2% | 115% | 8.75% (active) | 99.3% | 98.1% | 102% |  | 103% | 33.1% | -22.8% (active) | 71.5% | 112% |  | 82.1% | 94.6% |  | 103% | 7.41% (active) | 103%
18 | CCOC(=O)/C(C#N)=C/c1ccc(N(CCCl)CCCl)cc1 | 67.6% | 112% | 98.6% | 99.7% | 106% | 92% |  | 91.4% |  | 30.3% | 88.4% | 61.5% | 92.6% | 80.6% | 95.3% | 71.9% | 105% |  | 108%
19 | COC(=O)C[Se]C(=O)c1ccccc1OC(C)=O | 93.3% | 46.7% | 79% | 69.9% | 83.9% | 66.3% | 31.4% | 93.1% | 76.6% | 20.7% |  | 54.4% | 221% | 84.5% | 71.9% | 65.5% |  |  | 84.5%
20 | O=C1NC(=O)C(=Cc2cn(Cc3ccccc3)c3ccccc23)C(=O)N1 | 79.3% | 18.3% | 63.5% | 109% |  | 84.1% | 63.7% | 28.8% | 98.1% | 71.4% | 75.7% | 68.3% | 53.2% | 55.9% | 77.6% | 85.9% | 70.2% | 102% | 72.6%
